TDP43 rescue – qHTS of TDP-43 Inhibitors; TDP-43 expressing yeast growth rescue, BacTiter-Glo, 24 h; 1.8% of 410,000 active; Potency, µM (series often up to 46.1 µM), usual class: activators; AID 652104, 2013; also: nearly all actives have a fitted effect of over 50% in size
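Readout is BacTiter-Glo luminescence of cell growth, so inhibitors register as activators. TDP-43-expressing yeast at OD600=0.02 in galactose medium, after raffinose pregrowth to mid-log, were incubated with compound for 24 hr at 30 deg C.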
Abeta yeast res – qHTS for compounds that reverse cellular toxicity of Amyloid beta (A-beta) peptide in yeast: Primary Screen. yeast expressing A-beta42, growth rescue, OD600, 48 h; response scale: 0% DMSO, 100% iron-clioquinol control. Potency, µM (titrated, usually from 46.1 µM), usual class: activators. 0.063% of 410,000 active. AID 1347071, 2019; also: nearly all actives have a fitted effect of over 55% in size
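Yeast A-beta toxicity model in growth medium with pinned compounds, 48 h at 30 C; growth read as absorbance at 600 nm. Normalized to FeCl3/clioquinol equimolar mix (positive) and DMSO (negative).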
aSyn yeast inh – qHTS of alpha-syn Inhibitors | Yeast expressing alpha-synuclein, growth rescue, BacTiter-Glo, 24 h | Potency, µM (series often up to 46.1 µM), actives largely listed as activators | 0.14% of 370,000 active | AID 652106, 2013; also: nearly all actives have a fitted effect of over 65% in size
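Readout is rescue of growth in alpha-synuclein-expressing yeast, so inhibitors of toxicity appear as activators. Growth after 24 hr at 30 deg C in galactose medium is quantified by luminescence.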
FUS suppressor – qHTS for Suppressors of FUS Proteinopathy: Primary screen using FUS-linked yeast assay; S. cerevisiae FUS-expressing, growth rescue, OD600, 24 h; Potency, µM (titrated, usually from 76.6 µM), most hits filed as activators; 0.24% of 390,000 active; AID 1347120, 2019; also: nearly all actives have a fitted effect of over 55% in size
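Restored growth of FUS-toxic S. cerevisiae, read as 600 nm absorbance after 24 h at 30C in galactose medium (starting OD 0.005). Controls CP55940 and DMSO.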
Each line names hits and unclear results; the compound was inactive in the other large screens. Only some compounds are listed: those with a hit (about 2.1% of all), similar ones and a draw of the others. Calls follow the shape of the dose curve; as a rule, active = well fitted curve in the direction sought with a large enough effect; inconclusive = small, poorly fitted or top-dose-only effect, or another doubt; inactive = no such curve, though single readings can be large; an effect the other way counts as inactive or inconclusive.

Cc1cc(NC(=O)COC(=O)c2ccccc2O)no1	none (no result: FUS suppressor)
Cc1ccccc1C(=O)c1c[nH]c(C(=O)N2CCN(c3ccccc3F)CC2)c1	TDP43 rescue 25.1µM
COc1ccc(-n2cc(-c3ccccc3)c3c(NC4CCCCC4)ncnc32)cc1	none (no result: aSyn yeast inh)
CCCCc1ccc(NC(=O)C(C)CC)cc1 (stereo unspecified)	TDP43 rescue 11µM
COc1cccc(C2=NO[C@@H]3C(=O)N(Cc4ccccc4)C(=O)[C@H]23)c1OC	TDP43 rescue 13µM
CC1CCCN(C(=O)COC(=O)c2cc(-c3cccs3)nn2-c2ccccc2)C1 (stereo unspecified)	none
Cc1ccc(-c2ccc(/C=N/O)o2)cc1[N+](=O)[O-]	TDP43 rescue 12.6µM
CCCCCCN1C[C@H](n2cc(COC(=O)c3ccccc3)nn2)[C@@H](O)C[C@@H]1c1ccc(C)cc1	TDP43 rescue 35.5µM, FUS suppressor inconclusive
Cc1nc(Oc2ccccc2)c2ccsc2n1	TDP43 rescue 12.6µM
O=C(NCC1CCCO1)C(c1cccs1)N(C(=O)c1ccc(-c2ccccc2)[nH]1)C1CCCC1 (stereo unspecified)	none
Cc1ccccc1NC(=O)c1c(-c2ccccc2)noc1C	none
Cc1cc(Cl)n2c(nc3ccccc32)c1C#N	TDP43 rescue 3.16µM
CCOCCCn1c(SCC(=O)Nc2cccc(S(=O)(=O)NC3=NCCCCC3)c2)nc2ccccc2c1=O	none
CC(C)c1nc2ccc(NC(=O)C3CCCCC3)cc2[nH]1	none
O=[N+]([O-])c1cc(C(F)(F)F)ccc1NCCc1c[nH]c2ccc(O)cc12	none
CC(C)CCN(C(=S)Nc1cccc(F)c1)C1CCN(C(C)C)CC1	none
CCOCCCn1c(SCC(=O)Nc2ccccc2OC)nc2c(oc3ccccc32)c1=O	TDP43 rescue 22µM, FUS suppressor inconclusive (no result: aSyn yeast inh)
O=S(=O)(NCCc1csc(-c2cccnc2)n1)c1cc(F)ccc1F	TDP43 rescue inconclusive, Abeta yeast res 14µM (no result: FUS suppressor)
CCCC(=O)Nc1c2c(nn1-c1ccc(OC)cc1)CS(=O)(=O)C2	none
O=C(NC(=S)Nc1ccc(N2CCOCC2)c(Cl)c1)c1cncc(Br)c1	TDP43 rescue 20µM
CC1(C(=O)N2CCN(c3ccccc3)CC2)CC1(Cl)Cl (stereo unspecified)	none (no result: TDP43 rescue)
CCN(CC)C(=O)CSCc1cnn(-c2ccccc2)c1-n1cccc1	TDP43 rescue 17.8µM
Cn1c(=O)[nH]c(=O)c2c1nc(Sc1ccccc1)n2CCc1ccccc1	none
CO/N=C/c1ccc(Sc2ccccc2)c([N+](=O)[O-])c1	none
CC(CC(=O)c1ccccc1)=NCC(O)CN=C(C)CC(=O)c1ccccc1 (stereo unspecified)	none
CC(=O)Nc1ccc(Nc2ncnc3c2c(-c2ccccc2)cn3-c2ccc(C)c(Cl)c2)cc1	TDP43 rescue 15.8µM, FUS suppressor inconclusive (no result: aSyn yeast inh)
Cc1ccc(NCSc2ccc(Cl)cc2)cc1	TDP43 rescue 7.08µM, Abeta yeast res inconclusive
CCC(=O)OCn1nnc2ccccc2c1=O	none
Cc1ccc(C)c(S(=O)(=O)c2c(C)cc(C)nc2Cl)c1	TDP43 rescue 11.2µM
CCOc1ccc(NS(=O)(=O)c2ccc3[nH]c4c(c3c2)CCCCC4)cc1	TDP43 rescue 18µM (no result: aSyn yeast inh)
CCOC(=O)N1CCN(C(=O)c2cc(COc3cccc(C(F)(F)F)c3)on2)CC1	TDP43 rescue 10µM (no result: FUS suppressor)
COc1ccc(CCNC(=O)CCc2ccsc2)cc1OC	none
Cn1c(=O)c2cccnc2c(=O)n1C	none
Cc1cc(-c2ccc(C)c(S(=O)(=O)NCc3cccc(Br)c3)c2)on1	TDP43 rescue 35µM, FUS suppressor inconclusive
Cc1nn(C)c(C(=O)N/N=C/c2cccc(Oc3ccccc3)c2)c1Br	TDP43 rescue 4.5µM
COc1ccc(OC)c(NC(=O)c2cc(-c3ccc(F)cc3OC(C)C)n[nH]2)c1	TDP43 rescue 22.4µM, FUS suppressor inconclusive
CCOC(=O)c1ccc(NC(=S)N2CCSC2c2ccc(Cl)cc2)cc1 (stereo unspecified)	TDP43 rescue 16µM, FUS suppressor inconclusive
COc1cc2c(cc1OC)C(C1(O)CCCCC1)NCC2 (stereo unspecified)	none
O=C(Nc1ccc(Cl)cc1)N1CCC(c2nc(-c3cccs3)no2)CC1	TDP43 rescue inconclusive, FUS suppressor inconclusive
Cc1cc2cc(C(c3nnnn3Cc3ccco3)N3CCc4ccccc4C3)c(=O)[nH]c2cc1C (stereo unspecified)	FUS suppressor 14µM

From PubChem BioAssay
